High-throughput results: PubChem, National Center for Advancing Translational Sciences (NCATS)
Only some compounds are listed: those with a hit (about 22% of all), similar ones and a draw of the others.
LmPK inh: LmPK (Leishmania mexicana) enzyme inhibition. AID 1721. purified LmPK, Kinase-Glo ATP luminescence, 1 h. Q27686. Potency, µM (doses to about 57.5 µM), hits mostly inhibitors. hit rate 0.37% among 290,000
Target sequence (Q27686 whole entry, looked up): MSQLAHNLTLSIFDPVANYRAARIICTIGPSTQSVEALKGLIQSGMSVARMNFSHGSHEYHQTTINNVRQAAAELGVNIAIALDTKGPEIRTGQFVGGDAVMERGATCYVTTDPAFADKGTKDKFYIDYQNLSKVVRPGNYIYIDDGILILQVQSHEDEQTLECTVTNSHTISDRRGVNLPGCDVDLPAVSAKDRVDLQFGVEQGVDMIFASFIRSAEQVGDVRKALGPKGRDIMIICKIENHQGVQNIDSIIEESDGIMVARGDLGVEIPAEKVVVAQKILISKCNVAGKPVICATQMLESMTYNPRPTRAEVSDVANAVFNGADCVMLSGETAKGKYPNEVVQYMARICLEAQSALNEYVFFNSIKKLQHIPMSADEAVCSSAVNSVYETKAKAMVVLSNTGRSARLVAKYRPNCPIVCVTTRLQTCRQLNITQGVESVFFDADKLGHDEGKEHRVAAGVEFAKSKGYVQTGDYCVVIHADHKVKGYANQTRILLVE
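0.1 nM LmPK, 0.5 mM PEP, 0.1 mM ADP; 50 mM imidazole pH 7.2, 7 mM MgCl2, 50 mM KCl; 1 h RT. Kinase-Glo luminescence readout, normalized to no-enzyme (full inhibition) and uninhibited wells.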
Shiga inhibitor: inhibitors of Shiga toxin in Vero cells. Vero cells, Shiga toxin protein synthesis inhibition reporter. inhibition, % at 38.7 µM. hit rate 9.2% among 290,000. AID 2315; in the data active means inhibition mostly above about 28%, no sharp cut-off; inactive means mostly below about 43%
Pf growth 48h: inhibits P. falciparum growth in the first generation, 48 h | hit rate 5.9% among 310,000 | AID 504832 | Potency, µM (doses to about 28.7 µM), hits mostly inhibitors | P. falciparum luciferase growth in erythrocytes, 48 h
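Read-out is firefly luciferase luminescence from an integrated reporter in P. falciparum, so falling signal marks reduced parasite growth. Infected erythrocytes were at 2% hematocrit and 0.1% parasitemia (final) in Albumax-supplemented RPMI 1640.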
Pf growth 96h: P. falciparum growth inhibition at 96 hour, primary screen for plastid delayed-death inhibitors; hit rate 6.9% among 320,000; P. falciparum luciferase reporter growth, 96 h; AID 504834; Potency, µM (highest dose often 28.7 µM), usual class: inhibitors
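P. falciparum expressing integrated firefly luciferase grown in erythrocytes (2% hematocrit, 0.05% parasitemia final) with compounds for 96 hours at 37 C, 5% CO2. Growth inhibition read as loss of luminescence after adding luciferase detection reagent.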
Cycloheximide cs: counter-screen for Shiga toxin inhibitors: cycloheximide protein synthesis inhibition; cell reporter, cycloheximide protein synthesis inhibition counterscreen; max response, %; hit rate 12% among 300,000; AID 2314; in the data active means max response mostly above about 13%, no sharp cut-off; inactive means mostly below about 14%; further: read at 38.3 µM for the half of the compounds with a filed dose
Hits are given with their value; [ ] = dose if it differs, or a comment. Unless noted, the call rests on the fitted dose curve; in most records, active means well fitted inhibition curve with a large enough effect; inconclusive means small, poorly fitted or top-dose-only effect, or another doubt; inactive means no such curve, though single readings can be large or run the other way.

Results for COC(=O)[C@@H]1CCCN1Cc1c(C(=O)N2CCCCC2)nc2c(C)cccn12 ?
LmPK inh: inactive; Shiga inhibitor: inactive; Pf growth 48h: inactive; Pf growth 96h: 8.3µM; Cycloheximide cs: inactive

What do the screens show for `O=C(Nc1ccc2c(c1)OCO2)N1CCN(Cc2ccco2)CC1`?
LmPK inh: inactive; Shiga inhibitor: inactive; Pf growth 48h: inconclusive; Pf growth 96h: inactive; Cycloheximide cs: 13.1

Results for CN(CC(=O)Nc1ccccc1Cl)C(=O)c1ccc(COc2ccccc2)cc1 ?
Pf growth 48h: inactive; Pf growth 96h: inactive

How did O=C(NCCOCCOCCNC(=O)c1ccccc1)c1ccccc1 do in these assays?
LmPK inh: inactive; Shiga inhibitor: inactive; Pf growth 48h: inactive; Pf growth 96h: inconclusive; Cycloheximide cs: inactive

How did Cc1ccc(C)c(NC(=S)NCC(c2ccccc2)N(C)C)c1 (centres undefined) do in these assays?
LmPK inh: inactive; Shiga inhibitor: inactive; Pf growth 48h: inconclusive; Pf growth 96h: inconclusive; Cycloheximide cs: inactive

Results for Cc1cc(C)nc(SCc2nnc(SCC#N)n2-c2cccc(Cl)c2)n1 ?
LmPK inh: inactive; Shiga inhibitor: inactive; Pf growth 48h: 7.4µM; Pf growth 96h: inconclusive; Cycloheximide cs: inactive

Results for Cc1cc2nc3c(c(C(F)(F)F)n2n1)CCCC3 ?
LmPK inh: inactive; Shiga inhibitor: inactive; Pf growth 48h: inactive; Pf growth 96h: inactive; Cycloheximide cs: inactive

How did COC(=O)[C@@H](c1ccccc1)N(C)S(=O)(=O)c1cccc(S(=O)(=O)N(C)[C@@H](C(=O)OC)c2ccccc2)c1 do in these assays?
LmPK inh: inactive; Shiga inhibitor: inactive; Pf growth 48h: 13µM; Pf growth 96h: inconclusive; Cycloheximide cs: inactive

How did C=C(C)CNC(=S)Nc1nc2c(cc1C(=O)OCC)CCCC2 do in these assays?
LmPK inh: inactive; Shiga inhibitor: active; Pf growth 48h: inactive; Pf growth 96h: inactive; Cycloheximide cs: inactive

Results for Cc1ccccc1NC(=O)Nc1ccccc1Br ?
LmPK inh: inactive; Shiga inhibitor: inactive; Pf growth 48h: inactive; Pf growth 96h: inactive; Cycloheximide cs: inactive

Results for COc1ccccc1NC(=O)c1ccccc1C(=O)O ?
LmPK inh: inactive; Shiga inhibitor: inactive; Pf growth 48h: inactive; Pf growth 96h: inconclusive; Cycloheximide cs: inactive

What do the screens show for `NC1=NC(c2ccccc2C(F)(F)F)N(c2ccc(F)c(Cl)c2)C(N)=N1` (centres undefined)?
LmPK inh: inactive; Shiga inhibitor: inactive; Pf growth 48h: 1.9µM; Pf growth 96h: inactive; Cycloheximide cs: inactive

How did CCO[C@H]1OC(C(=O)Nc2ccccc2)=C[C@@H](C)[C@@H]1CCCO do in these assays?
LmPK inh: inactive; Shiga inhibitor: inactive; Pf growth 48h: inactive; Pf growth 96h: inactive; Cycloheximide cs: 11

How did CC(C)C1COC(c2cccc3ccccc23)=N1 (centres undefined) do in these assays?
LmPK inh: inconclusive; Shiga inhibitor: 136; Pf growth 48h: inactive; Pf growth 96h: inactive; Cycloheximide cs: 76

What do the screens show for `CN(CC(=O)Nc1cccc(F)c1)C(=O)C1CCN(C(=O)c2ccc(Cl)cc2)CC1`?
Pf growth 48h: inactive; Pf growth 96h: inconclusive

What do the screens show for `O=C(c1ccc(C#Cc2ccccc2)o1)N1CCN(c2ccccn2)CC1`?
LmPK inh: inactive; Shiga inhibitor: inactive; Pf growth 48h: inactive; Pf growth 96h: 8.3µM; Cycloheximide cs: inactive

How did Cc1cc(NC(=O)CCl)no1 do in these assays?
LmPK inh: inactive; Shiga inhibitor: inactive; Pf growth 48h: 2.9µM; Pf growth 96h: inactive; Cycloheximide cs: inactive

What do the screens show for `c1csc(-c2nc3ccccc3[nH]2)c1`?
LmPK inh: inconclusive; Shiga inhibitor: 65.2; Pf growth 48h: inactive; Cycloheximide cs: 36.0

What do the screens show for `Cc1cccc(NS(=O)(=O)c2nnc(NC(=O)C3CCCCC3)s2)c1`?
LmPK inh: inactive; Shiga inhibitor: inactive; Pf growth 48h: inactive; Pf growth 96h: inactive; Cycloheximide cs: inactive

How did COc1cccc(-c2nnc(N(C)C(=O)C3CCOC3)s2)c1 (centres undefined) do in these assays?
LmPK inh: inactive; Shiga inhibitor: 58; Pf growth 48h: inactive; Pf growth 96h: inconclusive; Cycloheximide cs: 29

What do the screens show for `CCOC(=O)c1c(/N=C/N(C)C)sc(/C=N/Nc2ccccc2)c1-c1ccccc1`?
LmPK inh: inactive; Shiga inhibitor: inactive; Pf growth 48h: 14.7µM; Pf growth 96h: 10.4µM; Cycloheximide cs: inactive

What do the screens show for `COc1ccc(CN2C(=NC(=O)C3CC3)SC3CS(=O)(=O)CC32)cc1OC` (centres undefined)?
LmPK inh: inactive; Shiga inhibitor: inactive; Pf growth 48h: inactive; Pf growth 96h: inactive; Cycloheximide cs: inactive

How did O=C(N/C(=N\O)c1ccccc1)Nc1ccc(Cl)cc1 do in these assays?
LmPK inh: inactive; Shiga inhibitor: 47.6; Pf growth 48h: inactive; Cycloheximide cs: inactive

Results for Cc1ccc(C(=O)ONC(=O)c2ccc(Cl)cc2)cc1[N+](=O)[O-] ?
LmPK inh: inactive; Shiga inhibitor: 34; Pf growth 48h: inactive; Pf growth 96h: inactive; Cycloheximide cs: 21

Results for CNC(=S)N/N=C1\CC(c2ccccc2)Oc2ccccc21 (centres undefined) ?
LmPK inh: inactive; Shiga inhibitor: inactive; Pf growth 48h: 10µM; Pf growth 96h: 6.6µM; Cycloheximide cs: inactive

What do the screens show for `CSC(=S)N/N=C(\C)c1ccccc1`?
LmPK inh: inactive; Shiga inhibitor: 50; Pf growth 48h: inconclusive; Pf growth 96h: inconclusive; Cycloheximide cs: 28

How did O=[N+]([O-])c1ccc(Nc2nc(NCCO)nc(N3CCCC3)n2)cc1 do in these assays?
LmPK inh: inactive; Shiga inhibitor: inactive; Pf growth 48h: inconclusive; Pf growth 96h: inactive[5.75 µM]; Cycloheximide cs: inactive

How did Cc1ccc(SCCNC(=S)Nc2ccc(C)c(C)c2)cc1 do in these assays?
LmPK inh: inactive; Shiga inhibitor: inactive; Pf growth 48h: inconclusive; Pf growth 96h: inactive; Cycloheximide cs: inactive

What do the screens show for `Cc1ccsc1/C=C1\CCc2ccccc2C1=O`?
LmPK inh: inconclusive; Shiga inhibitor: inactive; Pf growth 96h: 10µM; Cycloheximide cs: 41

How did CCOc1ccc(C(=O)NC(C(=O)NCC2CCCO2)C(C)C)cc1 (centres undefined) do in these assays?
LmPK inh: inactive; Shiga inhibitor: inactive; Pf growth 48h: inactive; Pf growth 96h: inactive; Cycloheximide cs: inactive

Results for CC1CCN(S(=O)(=O)c2ccc(C(=O)Nc3nnc(-c4ccncc4)o3)cc2)CC1 ?
LmPK inh: inactive[11.5 µM]; Shiga inhibitor: inactive; Pf growth 48h: inconclusive; Pf growth 96h: inconclusive; Cycloheximide cs: inactive

Results for CN(CC(=O)Nc1ccc(Cl)cc1)C(=O)CCc1nc2sc3c(c2c(=O)[nH]1)CCCC3 ?
Pf growth 48h: inactive; Pf growth 96h: inconclusive

What do the screens show for `C/C(=N/NC(=O)c1nnn(-c2nonc2N)c1-c1ccccc1)c1ccc2c(c1)OCO2`?
LmPK inh: inactive; Shiga inhibitor: inactive; Pf growth 48h: inactive; Pf growth 96h: inactive; Cycloheximide cs: inactive

Results for Cc1cccc(/C(N)=N/OC(=O)N2c3ccccc3Sc3ccccc32)c1 ?
LmPK inh: inactive; Shiga inhibitor: inactive; Pf growth 48h: inconclusive; Pf growth 96h: 6.6µM; Cycloheximide cs: inactive

What do the screens show for `CCN(CC(=O)NC1CC1)S(=O)(=O)c1ccccc1`?
LmPK inh: inactive; Shiga inhibitor: inactive; Pf growth 48h: inactive; Pf growth 96h: inactive; Cycloheximide cs: inactive
